CD11b adhes enh: CD11b/CD18-fibrinogen binding enhancement; K562 CD11b/CD18 adhesion to fibrinogen, ATPlite luminescence; hit rate 0.07% among 93,000; activation, % at 10 µM; AID 1499; P05107+P11215;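 active = 10 µM primary screen giving 50% or more activity, confirmed by 40% or more on retest at that dose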
CYP2C9 inh: human CYP2C9 inhibition | P11712 | CYP2C9 Supersomes, luciferin-H conversion, luminescence | inhibition, % at 5 µM | hit rate 20% among 96,000 | AID 777;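 active = blocking of liver enzyme CYP2C9 beyond about 50% at 5 µM, limit read from the data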
Target sequence (P11712 whole entry, looked up): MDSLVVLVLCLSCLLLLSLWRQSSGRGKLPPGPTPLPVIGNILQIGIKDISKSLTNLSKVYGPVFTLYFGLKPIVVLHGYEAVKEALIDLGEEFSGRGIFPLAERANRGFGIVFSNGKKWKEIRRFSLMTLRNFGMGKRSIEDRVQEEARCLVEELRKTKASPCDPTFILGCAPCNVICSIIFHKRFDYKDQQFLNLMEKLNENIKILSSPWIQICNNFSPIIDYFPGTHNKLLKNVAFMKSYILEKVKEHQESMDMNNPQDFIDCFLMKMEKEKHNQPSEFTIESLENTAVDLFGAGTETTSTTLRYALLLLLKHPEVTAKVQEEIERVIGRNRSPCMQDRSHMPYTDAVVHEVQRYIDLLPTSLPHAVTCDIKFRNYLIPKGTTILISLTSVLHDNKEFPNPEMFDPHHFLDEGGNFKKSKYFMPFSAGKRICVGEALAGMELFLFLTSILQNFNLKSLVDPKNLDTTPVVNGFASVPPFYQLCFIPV
CYP2C19 activ: activators of human cytochrome P450 2C19 | activation factor at 5 µM | 96,000 tested, under 10 active | AID 1025 | recombinant CYP2C19, luciferin-H EGE luminescence; stronger effect = higher value; 0 = fully inhibited enzyme, 1 = untreated enzyme;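 active = activation factor of at least 2 at 5 µM in the primary screen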;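 note: 0 = wells with 2.5 mM tranylcypromine and 1 = vehicle-only wells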
Mac1 fbg inh: blocks human CD11b/CD18 adhesion to fibrinogen; K562 CD11b/CD18 adhesion to fibrinogen, ATPlite luminescence; Mn2+ added to activate the integrin; inhibition, % at 10 µM; hit rate 0.54% among 93,000; AID 1497;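 active = primary inhibition of 50% or more at 10 µM, then 40% or more on retest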
CYP2C19 inhib: human CYP2C19 inhibition. P33261. CYP2C19 Supersomes, luciferin-H EGE luminescence, 30 min. inhibition, % at 5 µM. hit rate 21% among 96,000;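 active = CYP2C19 inhibition above a set limit at 5 µM in the primary screen, cut at about 50% in these data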;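 note: plate controls were negative control wells for no effect and 2.5 mM tranylcypromine positive control for full effect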
CYP2C9 act: increases human cytochrome P450 2C9 activity | P11712 | recombinant CYP2C9, luciferin-H conversion, luminescence; stronger effect = higher value; factor 1 = untreated enzyme, 0 = blocked | activation factor at 5 µM | hit rate 1.4% among 96,000 | AID 1024;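 active = activation factor of 2 or more for CYP2C9 at a 5 µM dose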;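 note: 0 = sulfaphenazole-blocked wells and 1 = vehicle-only wells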
An asterisk follows results filed as active; . = no result shown. Only some compounds are listed: those with a hit (about 28% of all), similar ones and a draw of the others.

SMILES | CD11b adhes enh | CYP2C9 inh | CYP2C19 activ | Mac1 fbg inh | CYP2C19 inhib | CYP2C9 act
C/C(=N\OCC(=O)Nc1c(C)cc(C)cc1C)c1ccc2c(c1)OCCO2 | 0 | . | . | 2 | . | .
CC(=O)Nc1ccc(SCC(=O)c2cc(C)n(Cc3cccs3)c2C)cc1 | -2 | 63* | 0.9 | 9 | 14 | 0.4
O=C(NN1C(=O)c2ccccc2NC1c1ccccn1)c1ccccc1 (centres undefined) | 3 | . | . | -17 | . | .
CN(C(=O)Nc1ccc(S(=O)(=O)N(C)C)cc1)C1CCCCC1 | -4 | -14 | 1.1 | 23 | -8 | 1.1
Cc1onc(-c2ccccc2)c1C(=O)Nc1nc(-c2ccccc2)cs1 | 4 | 72* | 0.3 | -5 | 70* | 0.3
CCNC(=O)c1nc[nH]c1C(=O)NCC | 2 | 8 | 0.8 | 1 | 15 | 0.9
CCOC(=O)N1CCN(C(=O)CN(c2cccc(C(F)(F)F)c2)S(C)(=O)=O)CC1 | 1 | 7 | 0.7 | 1 | 30 | 0.9
O=C(NCc1ccco1)c1ccccc1NS(=O)(=O)c1ccc(Cl)s1 | -8 | 97* | 1.2 | 98* | -17 | 0
Cc1ccc(S(=O)(=O)Cc2ccc(C(=O)N3CCc4ccccc4C3)o2)cc1 | 6 | 56* | 0.1 | 6 | 92* | 0.4
COc1ccc(NC(=O)COC(=O)c2cc(OC)c(OC)cc2NC(=O)c2ccco2)cc1OC | 7 | 29 | 0.8 | 8 | 21 | 0.7
O=S(=O)(c1cccc(Cl)c1)N1CCCC1 | -2 | -89 | 0.6 | -19 | 44 | 1.9
CCOc1cc(CNCc2ccncc2)cc(Br)c1OCc1ccccc1F | -7 | 91* | 0.1 | 89* | 85* | 0.1
CCOc1ccc(-c2ncncc2-c2ccc(OC)cc2)c(O)c1 | -2 | 54* | 0.7 | -5 | 33 | 0.5
CCOC(=O)CSC1=NC(=O)CS1 | -1 | 4 | 0.9 | 8 | 5 | 1
Cc1sc2ncnc(SCC(=O)NCC(C)C)c2c1C | 2 | 61* | 0.7 | -2 | 26 | 0.4
Cc1c(OCc2ccccc2)c(=O)ccn1Cc1ccc(Cl)cc1 | 0 | 57* | 0.7 | -20 | 31 | 0.4
COC(=O)c1ccc(COc2ccccc2/C=C(\C#N)C(=O)Nc2c(C)cc(C)cc2C)cc1 | -1 | . | . | 13 | . | .
CC1=C(n2nnc3ccccc32)C(c2ccccc2)C(C#N)=C(N)O1 (centres undefined) | -3 | 26 | 0.7 | -6 | 30 | 0.7
Cc1ccc(C(=O)Nc2cc(C)c(OCC(=O)N3CCOCC3)c(C)c2)cc1 | -4 | 78* | 0.9 | 6 | 10 | 0.2
Brc1cccc(-c2cnc3n2CCCCC3)c1 | -4 | 7 | 0.2 | 37 | 83* | 0.9
CC1(C)NC(=O)N(CNc2cc(Cl)ccc2Cl)C1=O | 1 | -206 | 0.1 | -47 | 88* | 3.1*
Cc1ccc(CSc2nnc(C(F)(F)F)n2Cc2ccc(F)cc2)cc1 | . | 69* | 0.6 | . | 42 | 0.3
COc1cccc(NC(=O)CCN2CCN(c3ccccc3F)CC2)c1 | -8 | 33 | 0.6 | 1 | 38 | 0.7
O=C(NCc1ccco1)c1ccc(C(=O)NCc2ccco2)s1 | -3 | 33 | 1 | -4 | 5 | 0.7
CCCn1c(CN(Cc2ccccc2)Cc2ccccc2)nc2c1c(=O)n(C)c(=O)n2C | 1 | 87* | 0.9 | 15 | 8 | 0.1
SMILES | CD11b adhes enh | CYP2C9 inh | CYP2C19 activ | Mac1 fbg inh | CYP2C19 inhib | CYP2C9 act
O=C(NC1CCCCC1)C1CCN(S(=O)(=O)N2CCOCC2)CC1 | 2 | -9 | 1.2 | 7 | -20 | 1.1
C/C(=N\NC(=O)c1csc(C)c1C)c1ccc(Cl)s1 | 0 | -10 | 1 | 6 | 4 | 1.1
O=S(=O)(c1ccc2nc(Cc3cccc(C(F)(F)F)c3)[nH]c2c1)N1CCOCC1 | 0 | 86* | 0.3 | 14 | 67* | 0.1
O=C(Nc1ccc(Cl)cc1)c1ccc2c(c1)OCO2 | -3 | -2 | 0.7 | -5 | 32 | 1
CCCCOC(=O)Nc1cccc(Cl)c1C | -2 | 30 | 0.4 | 2 | 56* | 0.7
O=C1c2ccccc2S(=O)(=O)N1CC(O)Cn1ccc2ccccc21 (centres undefined) | 8 | 71* | 0 | 0 | 97* | 0.3
Cc1cccc(N(CC(=O)N/N=C/c2cc([N+](=O)[O-])ccc2Cl)S(C)(=O)=O)c1C | . | 33 | 0.5 | . | 53* | 0.7
CCCOc1cc(C)c(S(=O)(=O)n2ccc(C)n2)cc1C | -1 | 37 | 0.3 | 21 | 70* | 0.6
COc1nc(-c2ccc(C)cc2)ccc1-c1noc(-c2cccnc2)n1 | 0 | 42 | 0.7 | -10 | 27 | 0.6
COc1ccccc1NC(=O)C(O)C(O)C(=O)Nc1ccccc1OC (centres undefined) | 0 | -216 | 0.8 | -28 | 21 | 3.2*
CCCOC(=O)Nc1nnc(CCC)s1 | -2 | 10 | 1 | 14 | 5 | 0.9
CCCC1=C(C(=O)OCC)C(c2ccncc2)n2ncnc2N1 (centres undefined) | -4 | 97* | 0.2 | -48 | 78* | 0
CCCn1nc2cc(C(=O)NCCc3ccc(C)cc3)ccc2c1OCC | . | 26 | 0.8 | . | 18 | 0.7
CCOC(=O)c1cccc(NC(=O)C2CCN(S(=O)(=O)c3cnc[nH]3)CC2)c1 | -2 | 100* | 0 | -5 | 99* | 0
CCOC(=O)c1ccc(NC(=O)Cn2nnc3ccccc32)cc1 | -3 | 11 | 1 | 10 | -3 | 0.9
COc1ccccc1-c1nnc(NC(=O)c2ccccc2F)o1 | 0 | 64* | 1 | 4 | -4 | 0.4
Cc1cc(C(=O)OCC(=O)Nc2cc(C)on2)c2ccccc2n1 | -3 | 21 | 0.4 | -4 | 56* | 0.8
COc1ccc(CNC(=O)CCCOc2cc(=O)n(C)c3ccccc23)cc1 | -1 | 78* | 0.1 | -37 | 92* | 0.2
COc1ccc(S(=O)(=O)N2CCC(C(=O)N3CCc4ccccc4C3)CC2)cc1C | -1 | 32 | 0.5 | 4 | 50 | 0.7
CCOc1ccc(-n2c(C)nnc2SCC(=O)N(CC)CC)cc1 | -3 | 0 | 0.9 | -11 | 5 | 1
COc1ccc(S(=O)(=O)N(C)c2c(C)n(C)n(-c3ccccc3)c2=O)cc1OC | 6 | 0 | 0.3 | 34 | 71* | 1
CCn1c(SCC(=O)OC2CCCCC2)nnc1-c1ccncc1 | 2 | 41 | 0.1 | -11 | 88* | 0.6

High-throughput results from PubChem.
